According to PubChem BioAssay AID652053 (Broad Institute, 2013):
The whole screen tested about 1,300 compounds, of which about 930 (72%) were called active.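 Rule for the calls: active = fitted curve reaches 40% activation signal increase at or below the top valid tested concentration in every replicate test; inconclusive = replicate tests disagree in their calls; inactive = all replicate tests inactive, including effects opposite the expected signal rise.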 So high a share suggests a set chosen from earlier hits. A selection follows. Potency and affinity values are given separately.

Experiment: suppression of miR-122 activity, Renilla luciferase sensor – cell-based, Huh7 psiCHECK-miR122, cherry-pick, dose response (AID 652053)
Details: Huh7 psiCHECK-miR122 Renilla luciferase reporter, 48 h; series mostly up to 35 µM

outcome, inactive:
C/C=C/c1ccc([C@H]2[C@@H](CO)N(c3nc(CC)cs3)[C@H]2CNC(C)C)cc1
Cc1cc(C)cc(NC2=NC3(CCCCC3)N=C(N)N2)c1
C/C=C/c1ccc([C@H]2[C@H](CO)N(c3nc(CC)cs3)[C@H]2CNC(C)C)cc1
Cc1cc(N/N=C/c2ccc(O)c(C)c2O)nc(-c2ccccc2O)n1
CCC(=O)Nc1ccc(C(=O)Nc2cccc(C)n2)cc1
C[C@H](CO)N1C[C@H](C)[C@H](CN(C)C(=O)NC2CCCCC2)Oc2ccc(NC(=O)Nc3cccc4ccccc34)cc2CC1=O
C[C@@H]1CN([C@@H](C)CO)C(=O)Cc2cc(NC(=O)Nc3cccc4ccccc34)ccc2O[C@@H]1CN(C)C(=O)NC1CCCCC1
C[C@H](CO)N1C[C@H](C)[C@@H](CN(C)Cc2ccncc2)Oc2ccc(NC(=O)Nc3cccc4ccccc34)cc2CC1=O
CC(C)NC(=O)Nc1ccc2c(c1)CC(=O)N([C@H](C)CO)C[C@@H](C)[C@@H](CN(C)Cc1ccc(Oc3ccccc3)cc1)O2
COc1ccc(NC(C)=O)cc1NC(C)C(=O)Nc1cc(C(F)(F)F)ccc1N1CCOCC1 (stereo unspecified)
COc1cccc(C(=O)Nc2cc([N+](=O)[O-])ccc2N2CCN(C)CC2)c1
Cc1nc2ccccc2n1S(=O)(=O)c1ccc(F)cc1
CC(C)n1c(/C=C/c2ccccc2)nc2ccccc21
COc1ccc(S(=O)(=O)Nc2ccc3c(c2)COC3=O)cc1OC
CC(=O)N1[C@H](CO)[C@H](c2ccc(C3=CCCCC3)cc2)[C@@H]1CNC(=O)CN(C)C
Cc1ccc(C)c(CSc2nnc(-c3cccnc3)o2)c1
COc1ccc(OC)c(Nc2cc(C)nc3nc(C)nn23)c1
Cc1cc(OCC(O)CN2CCOCC2)cc(C)c1Cl (stereo unspecified)
O=C(Nc1cccc([N+](=O)[O-])c1)c1ccc(CSc2ccccc2)cc1
Fc1ccc(-n2nnc(-c3nccs3)n2)cc1
CCc1nc2sc3c(c2c(=O)n1NC(=O)CCl)CCCC3
COc1ccc(CN(C)C[C@@H]2OCCCC[C@@H](C)Oc3ccc(NC(=O)c4ccccc4)cc3C(=O)N([C@H](C)CO)C[C@@H]2C)cc1
COc1cccc(N2CCN(C(=S)Nc3cccc(C)c3)CC2)c1
C/C=C/c1ccc([C@@H]2[C@@H](CO)N(c3nc(CC)cs3)[C@@H]2CNC(C)C)cc1
COc1ccc(CNC(=O)C(c2ccco2)N(C(=O)c2csnn2)c2cccc(C)c2C)cc1 (stereo unspecified)
O=C(Oc1ccc(C(=S)N2CCOCC2)cc1)c1ccccc1
O=C(Oc1ccc(C(=S)N2CCOCC2)cc1)c1ccc(F)cc1
COc1cc(C(=S)N2CCOCC2)cc(OC)c1OC(=O)c1ccc(F)cc1
O=C(Oc1ccc(C(=S)N2CCOCC2)cc1)c1ccccc1F
CCOC(=O)c1ccc(NS(=O)(=O)c2ccc3[nH]c(=O)[nH]c3c2)cc1
CCCNC(=O)NC[C@@H]1[C@H](c2ccc(C3=CCCC3)cc2)[C@@H](CO)N1C(=O)CC
CCCNC(=O)NC[C@H]1[C@H](c2ccc(C3=CCCC3)cc2)[C@H](CO)N1C(=O)CC
CC(=O)N1[C@H](CO)[C@@H](c2ccc(C3=CCCCC3)cc2)[C@@H]1CNC(=O)CN(C)C
CCCNC(=O)NC[C@@H]1[C@H](c2ccc(C3=CCCC3)cc2)[C@H](CO)N1C(=O)CC
CCCNC(=O)NC[C@H]1[C@H](c2ccc(C3=CCCC3)cc2)[C@@H](CO)N1C(=O)CC
CCCNC(=O)NC[C@H]1[C@@H](c2ccc(C3=CCCC3)cc2)[C@H](CO)N1C(=O)CC
CCC(=O)N1[C@H](CNC(=O)CN(C)C)[C@@H](c2ccc(C3=CCCC3)cc2)[C@@H]1CO
CCCNC(=O)NC[C@H]1[C@@H](c2ccc(C3=CCCC3)cc2)[C@@H](CO)N1C(C)=O
CN(C)Cc1cccc(-c2ccccc2)c1O
O=S(=O)(Nc1ccncc1)c1ccc(Cl)cc1
COc1ccc(-c2cccc(-c3cc(=O)oc4cc(OC)cc(OC)c34)c2)cc1
COc1cc(OC)c2c(-c3cccc(-c4ccc(N(C)C)cc4)c3)cc(=O)oc2c1
COc1cc(OC)c2c(-c3cccc(-c4ccc(O)cc4)c3)cc(=O)oc2c1
Cc1cc(C(=O)N2CCc3ccccc32)n(-c2ccccc2)n1
C/C(=N\NC(=O)c1cc(-c2cccs2)nc2ccccc12)c1ccccn1
CC(C)n1cc(NC(=O)c2cc(-c3ccccc3)on2)cn1
O=C(C[C@@H]1CC[C@H]2[C@@H](COC[C@@H](O)CN2C(=O)C2CCCC2)O1)NCc1ccncc1
O=C(COc1ccccc1F)c1ccc(O)cc1O
Cc1c(C(=O)N(C)CCC#N)oc2ccc(S(=O)(=O)N3CCOCC3)cc12
COc1ccccc1N1CCN(S(=O)(=O)c2ccc(F)cc2)CC1
COc1ccc(NC(=O)N(C)C[C@H]2Oc3ccc(NC(=O)Nc4ccc(C(F)(F)F)cc4)cc3CC(=O)N([C@H](C)CO)C[C@H]2C)cc1
C[C@@H]1CN([C@@H](C)CO)C(=O)c2cc(NC(=O)CCC(F)(F)F)ccc2O[C@@H]1CN(C)C(=O)Nc1ccc2c(c1)OCO2
COc1ccc(NC(=O)N(C)C[C@H]2Oc3ccc(NC(=O)Nc4ccc(C(F)(F)F)cc4)cc3CC(=O)N([C@@H](C)CO)C[C@H]2C)cc1
COc1ccc(NC(=O)N(C)C[C@@H]2Oc3ccc(NC(=O)Nc4ccc(C(F)(F)F)cc4)cc3CC(=O)N([C@@H](C)CO)C[C@H]2C)cc1
COc1ccc(NC(=O)N(C)C[C@@H]2Oc3ccc(NC(=O)Nc4ccc(C(F)(F)F)cc4)cc3CC(=O)N([C@H](C)CO)C[C@@H]2C)cc1
COc1ccc(NC(=O)N(C)C[C@H]2Oc3ccc(NC(=O)Nc4ccc(C(F)(F)F)cc4)cc3CC(=O)N([C@H](C)CO)C[C@@H]2C)cc1
